Reference: ChEMBL document CHEMBL1157539, “Thousands of chemical starting points for antimalarial lead identification” (Nature, 2010)

tested on: Plasmodium falciparum; experiment: GSK_TCMDC: Inhibition of Plasmodium falciparum 3D7 in whole red blood cells, using parasite LDH activity as an index of growth. Test compounds present at 2uM; assay type: functional

| Compound | Inhibition [%] |
| --- | --- |
| CCCC(CC)n1ccc2c3c(N)nc(N)nc3ccc21.CS(=O)(=O)O (stereo unspecified) | 94 |
| O=C(NCCCN1CCCCC1)c1ccc(Nc2nccc(Nc3ccc(Oc4ccccc4)cc3)n2)cc1 | 100 |
| CCCCCCNC(=N)c1ccc2[nH]c(-c3ccc(O)cc3)nc2c1.Cl | 100 |
| COc1ccc(-n2ncc(C(=O)N3CCC4(C3)C(=O)N(c3ccccc3)c3ccccc34)c2C)cc1 (stereo unspecified) | 88 |
| Cc1cccc2nc(-c3ccc(-c4ccc(CN5CCC(CO)CC5)cc4)s3)[nH]c12.O=C(O)C(F)(F)F | 100 |

tested on: Plasmodium falciparum; experiment: GSK_TCMDC: Inhibition of Plasmodium falciparum Dd2 in whole red blood cells, using parasite LDH activity as an index of growth. Test compounds present at 2uM; assay type: functional

| Compound | Inhibition [%] |
| --- | --- |
| CN1CCN(CC2(Nc3nccc(NCc4ccc(Cl)cc4Cl)n3)CCCCC2)CC1 | 58 |
| COc1ccc(CN(C)CCCc2ccc(NC(=O)c3cc4ccccc4[nH]3)cc2)cc1OC.O=C(O)/C=C/C(=O)O | 31 |
| COc1ccc(S(=O)(=O)Nc2ccc(C(=O)NCc3ccc(C(F)(F)F)cc3)cc2)cc1N1CCN(CC2CC2)CC1.O=C(O)C(F)(F)F | 1 |
| CCn1c(Cc2ccccc2)nnc1Sc1ccc([N+](=O)[O-])c(C#N)c1 | 72 |
| O=C(CCc1cccnc1)Nc1cccc(-c2ccc(-c3nc4cc(C(F)(F)F)ccc4[nH]3)cc2)c1 | 0 |
| COc1ccc(Cl)cc1N1CCN(CCCNC(=O)c2ccc(-c3nc4cc5ccccc5cc4[nH]3)c(F)c2)CC1 | 62 |
| COc1cccc(C2C(C(=O)Nc3ccccc3)=C(C)N=c3sc(=Cc4ccc(O)cc4)c(=O)n32)c1 (stereo unspecified) | 97 |
| Cc1cccc2nc(-c3ccc(-c4ccc(CNCCNC(=O)c5ccnn5C)cc4)s3)[nH]c12.O=C(O)C(F)(F)F | 97 |
| O=C(NCCCN1CCOCC1)c1cccc(Nc2nccc(Nc3ccc(Oc4ccccc4)cc3)n2)c1 | 22 |
| COc1cccc(C(=O)NCc2nnc(S)n2-c2ccc(Cl)c(Cl)c2)c1 | 100 |
| Cc1cccc2nc(-c3cccc(-c4ccc(NC(=O)C5CCN(C)CC5)cc4)c3)[nH]c12 | 100 |
| COc1ccccc1/C=C/C(=O)N(C)C1CCN(CCCCCNC(=O)/C=C/c2ccc(Cl)c(Cl)c2)CC1 | 63 |
| Cc1ccc2[nH]c(C)cc(=NN=Cc3cccc(F)c3)c2c1 | 99 |
| CC1CCCCN1Cc1cccc(-c2c[nH]c3nc(NC4CCCC4)ncc23)c1.O=C(O)C(F)(F)F (stereo unspecified) | 14 |
| COc1ccc(OCCCN2CCCCC2)cc1S(=O)(=O)c1ccc(OCc2ccc(C(F)(F)F)cc2)cc1.Cl | 8 |
| COc1ccc(C2C(C(=O)Nc3cc(C)ccc3OC)c3ccccc3C(=O)N2C)cc1 (stereo unspecified) | 3 |

| Compound | Inhibition [%] |
| --- | --- |
| O=C(O)C(F)(F)F.O=S(=O)(NCCN1CCCC1)c1ccc(-c2ccc(CNCc3ccc(F)cc3)cc2)cc1 | 44 |
| COc1cccc(CNC[C@@H](O)[C@H](Cc2ccccc2)NC(=O)c2cc(C3CCCC3)cc(N3CCCCS3(=O)=O)c2)c1.Cl | 83 |
| COc1cccc(-c2ccc(NC(=O)C3CCCN(Cc4cccc(OC)c4O)C3)cc2)c1 (stereo unspecified) | 78 |
| COc1cc(C(=O)NC2CCc3ccccc32)cc(Cl)c1OC (stereo unspecified) | 60 |
| CC(=O)N/N=C/[C@H](CCc1ccccc1)NC(=O)[C@H](CC(C)C)NC(=O)c1ccc(F)cc1 | 86 |
| FC(F)(F)c1ccc2[nH]ccc(=NN=Cc3ccccc3Cl)c2c1 | 83 |
| Cc1cccc2nc(-c3ccc(-c4ccc(NC(=O)Nc5ccsc5)cc4)s3)[nH]c12 | 88 |
| COc1ccc(C(=O)CCC(=O)N(Cc2ccc(-c3ccc(CNCCc4ccccc4)cn3)cc2)C(C)CN(C)C)cc1F.O=C(O)C(F)(F)F (stereo unspecified) | 57 |
| N#Cc1ccc(N2CCN(C(=O)c3cccc(-c4noc(C(F)(F)F)n4)c3)CC2)nc1 | 58 |
| COc1ccc(CNC(=O)NC2CCN(c3ccnc(Nc4cc(OC)c(OC)c(OC)c4)n3)C2)cc1 (stereo unspecified) | 90 |
| Cc1nc2nc(N)nc(N)c2c(C)c1Cc1ccc(C#N)cc1.Cl | 4 |
| COc1ccc2nccc([C@@H](O)CN3CCC(NC(=O)/C=C/c4cc([N+](=O)[O-])ccc4OC)CC3)c2c1 | 76 |
| Clc1cc(Nc2ccnc3ccc(Br)cc23)ccc1Oc1ccc(Cl)c2ccccc12 | 86 |
| O=C(N[C@H]1CCN(Cc2ccc(OC3CCN(Cc4ccccc4)CC3)c(Br)c2)C1)c1ccc(Cl)c(Cl)c1.O=C(O)C(F)(F)F | 30 |
| O=C(Nc1ccc(S(=O)(=O)NCCCN2CCOCC2)cc1)c1cc(-c2ccccc2)[nH]n1 | 29 |
